# The list is not random: actives were taken first. Their share in the collection is about 20%.
# Shiga inhibitor – Shiga toxin inhibition. Vero cells, Shiga toxin protein synthesis inhibition reporter. inhibition, % at 38.7 µM. hit rate 9.2% among 290,000. AID 2315; in the data active = inhibition mostly above about 28%, no sharp cut-off; inactive = mostly below about 43%; note: 0% is about no effect
# CHX counter – counter-screen hit for Shiga toxin inhibitors, cycloheximide | cell reporter, cycloheximide protein synthesis inhibition counterscreen | max response, % | hit rate 12% among 300,000; in the data active = max response mostly above about 13%, no sharp cut-off; inactive = mostly below about 14%; note: read at 38.3 µM for the half of the compounds with a filed dose; 0% is about no effect
# Pf growth 96h – inhibits malaria parasite growth, 96 h; P. falciparum luciferase reporter growth, 96 h; Potency, µM (titrated, usually from 28.7 µM), without a hit: at the top dose activity change, negative = inhibition, usual class: inhibitors; hit rate 6.9% among 320,000; AID 504834; note: potency is the fitted concentration of half-maximal effect; % is set by controls: 0 for no effect and ±100 for the full control effect
#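 Readout is luminescence from an integrated firefly luciferase in P. falciparum. Red cells, 2% hematocrit and 0.05% parasitemia final, were cultured with compound through two parasite generations (96 hours) at 37 C, 5% CO2.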
# Pf growth 48h – inhibits P. falciparum growth in the first generation, 48 h; P. falciparum luciferase growth in erythrocytes, 48 h; Potency, µM (doses to about 28.7 µM), for the others: top-dose activity change, negative = inhibition, usual class: inhibitors; hit rate 5.9% among 310,000; AID 504832; note: potency is the fitted concentration of half-maximal effect; % is set by controls: 0 for no effect and ±100 for the full control effect
#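 A one-generation exposure of luciferase-tagged malaria parasites in RPMI 1640/Albumax erythrocyte culture, 37 C and 5% CO2. Inhibition is inferred from decreased luminescence after adding detection reagent.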
# HCMV inh – blocks human cytomegalovirus replication. hit rate 4.5% among 410,000. HFF cells, HCMV-luciferase reporter, 72 h; stronger effect = lower value. AID 1259415. activity change, negative = inhibition, % at 57.5 µM; in the data active = activity change below about -60%; inconclusive = no clear call, values can overlap the other calls; inactive = above about -39%; note: % is set by controls: 0 for no effect and ±100 for the full control effect
#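 Two compound doses tested in HFFs infected with HCMV-luciferase, MOI 1 PFU/cell, 72 h at 37C. Lysate luminescence read with OneGlo; data normalized against buffer-only and 10uM Salinomycin inhibitor controls.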
# * hit, by the source's call; ? = inconclusive; nt = no result shown; [ ] = another dose, or the depositor's remark. Unless noted, calls come from the whole dose curve; as a rule, active = well fitted inhibition curve with a large enough effect; inconclusive = small, poorly fitted or top-dose-only effect, or another doubt; inactive = no such curve, though single readings can be large or run the other way.
SMILES,Shiga inhibitor,CHX counter,Pf growth 96h,Pf growth 48h,HCMV inh
COC(=O)c1ccc(NC(=S)Nc2ccccn2)cc1,73*,42*,-88%,185%,1
N/C(=N\OC(=O)Cc1ccc(Cl)cc1)c1ccncc1,28,-2,4%,?,8
CCCCOC(=O)c1ccc(NC(=O)C2CCCO2)cc1 (stereo not drawn),67*,36*,nt,63%,76
CCOc1ccc(C(=O)NC(=S)Nc2ccc(NC(=O)c3ccco3)cc2)cc1[N+](=O)[O-],5,15*,17%,18%,-32
Cc1cc(F)ccc1-c1cc(C(=O)Nc2ccc(F)cc2)[nH]n1,nt,nt,nt,nt,57
Cc1ccc(CNC(=O)Nc2cc(C(=O)NCc3ccc(C(C)C)cc3)ccc2N2CCCC2)cc1,nt,nt,nt,nt,2
C=C(C)C(=O)Nc1cccc(C2=NOC3(C2)C[C@@H](C(N)=O)N(C(=O)/C(C)=C/C)C3)c1 (stereo partly drawn),7,-4,26%,37%,-32
O=C(Cc1ccc(F)cc1)NCc1nc2cccnc2n1Cc1ccc(F)cc1,nt,nt,nt,nt,-23
COc1ccc(N2CCN(C(CNC(=O)CC(C)C)c3ccc4c(c3)OCO4)CC2)cc1 (stereo not drawn),nt,nt,nt,nt,-2
CCCc1ccc(OCc2ccc(C(=O)NN)o2)c(OC)c1,41*,22*,-21%,-2%[0.00184 µM],72
CN(C)/C=C1/N=C(c2ccccc2)OC1=O,13,11,nt,38%,1
COc1ccc(C)cc1NC(=O)CCNS(=O)(=O)c1cccc(C(F)(F)F)c1,3,-4,-31%,-1%,-2
Cn1c(CCNS(=O)(=O)c2ccccc2)nnc1SCc1cccnc1,21,-2,23%,13%,22
CC1CC1c1ccc(/C=C(\C#N)C(=O)Nc2cc(Cl)ccc2Cl)o1 (stereo not drawn),-3,4,?,5%,15
Cc1ccc(S(=O)(=O)N2CCCc3cc(NC(=O)c4ccc(Cl)cc4)ccc32)cc1,nt,nt,nt,nt,-10
CN1C(=O)Cc2cc(S(=O)(=O)CCC(=O)Nc3ccccc3)ccc21,nt,nt,nt,nt,8
CC(=O)Nc1cccc(NC(=O)CSc2nc(C)c(C)c(C)c2C#N)c1,-2,11*,nt,26%,-12
C=C1C/C(C)=C/CCc2cc(OS(=O)(=O)C(F)(F)F)ccc2-c2ccc(OC)c(OC)c21,nt,nt,nt,nt,-1
CCOc1ccc(C(=O)c2cc([N+](=O)[O-])ccc2Cl)cc1,-27,-3,-19%,8%,39
CCSc1nnc(NC(=O)CSc2nc3c(c(=O)n2CC)SC(C)C3)s1 (stereo not drawn),-10,-3,30%,?,-17
CC(C)(C)c1ccc(CN(Cc2ccco2)Cc2nnnn2C2CCCC2)cc1,68,1,5.2µM*,9.3µM*,6
Cc1nc(-c2ccc(F)cc2)c(CC(=O)N(C)CC(=O)Nc2ccccc2Br)s1,nt,nt,?,13µM*,-18
COc1cc(NC(=O)C2=C(N3CCOCC3)/C(=C\c3ccc(N(C)C)cc3)CCC2)cc(OC)c1OC,77*,46*,?,15µM*,-91*
O=C(C1CCC(CNS(=O)(=O)c2cccs2)CC1)N1CCN(c2ccc(Cl)cc2)CC1 (stereo not drawn),-6,1,177%,-18%,-93*
COc1ccc(/C=N/NC(=O)CNS(=O)(=O)c2ccc(C)cc2)cc1,-28,-3,?,9%,-2
SMILES,Shiga inhibitor,CHX counter,Pf growth 96h,Pf growth 48h,HCMV inh
COc1ccc(CCn2c(SCC(=O)Nc3cc(C)on3)nc3ccsc3c2=O)cc1OC,7,7,nt,8.3µM*,-12
O=C(Nc1ccc(Oc2ccccc2)cc1)c1cnc2n(c1=O)CCS2,-3,11,13µM*,nt,-86*
COc1ccccc1NC(=O)COC(=O)c1ccccc1C(=O)N1CCN(c2ccccc2)CC1,-8,-2,-20%,?,-6
Nc1ccc2c(c1)COc1ccccc1O2,88*,16*,22%,58%,25
CCc1sc(C(=O)Nc2cccnc2)cc1Br,47*,30*,-5%,?,20
COC(=O)C(Cc1ccccc1)NC(=O)c1cccc(S(=O)(=O)N(C)C)c1 (stereo not drawn),24,18,12%,28%,-38
COc1ccc(N2C(=O)S[C@@H]3CS(=O)(=O)C[C@@H]32)cc1,-7,-3,21%,-6%,-37
CCc1ccc(-c2ccc(SCc3ccccn3)nn2)cc1,103*,41*,-33%,104%,23
O=c1oc2ccccc2c(N2CCCC2)c1[N+](=O)[O-],-15,5,3%,30%,-94*
COc1ccc(-n2nc([N+](=O)[O-])c(=NCCc3ccc(Cl)cc3)n2O)cc1,-4,16,?,?,15
CCOC(=O)c1c(C)[nH]c(CCC(=O)Nc2ccc(Cl)cc2C)c1C,nt,nt,nt,nt,9
